The values that follow come from PubChem BioAssay (Tox21).

Records with an inconclusive call do not appear. A call without a number means that no potency is given here. Active and inactive are the calls of the source. Calls come from the whole dose curve; as a rule, active = well fitted cell-killing curve with a large enough effect in the repeat runs; inconclusive = weak or mixed curves, or effect the other way; inactive = no such curve, though single readings can be large or run the other way.

The experiment can be described thus: qHTS assay to identify small molecule antagonists of the glucocorticoid receptor (GR) signaling pathway - cell viability counter screen (AID 720693). Note: nearly all actives have a fitted effect of over 55% in size. Particulars: GR-bla HeLa viability, CellTiter-Glo luminescence, 18 h, with 5 nM dexamethasone present; series mostly up to 58.5 µM. An excerpt:
National Center for Advancing Translational Sciences [NCATS]
NIH Chemical Genomics Center [NCGC]
U.S. Environmental Protection Agency [EPA]
National Institutes of Environmental Health Sciences [NIEHS]
National Toxicology Program [NTP]
U.S. Food and Drug Administration [FDA]
The Glucocorticoid receptor (GR) is one of the members of the nuclear receptor family of ligand-dependent transcription factors. GR plays a critical role in carbohydrate, protein and lipid metabolisms and programmed cell death. CellSensor GR-bla HeLa cell line (Invitrogen) contains a beta-lactamase reporter gene under the control of the glucocorticoid response element stably integrated into HeLa cells, a cervical cancer cell line that expresses glucocorticoid receptor. The activation of the reporter gene under culture conditions can be detected by fluorescence intensity. This cell line has been used to screen the Tox21 10K compound library and to identify the compounds that inhibit the GR signaling. The cytotoxicity of the Tox21 compound library against the GR-bla HeLa cell line was tested in parallel by measuring the cell viability using CellTiter-Glo assay in the same wells.
Tox21 Assay Protocol Summary:
The GR-bla HeLa cells were dispensed at 1500 cells/5 ul/well in 1536-well black wall/clear bottom plates using a Multidrop Combi (ThermoFisher Scientific, Waltham, MA) dispenser. After the assay plates were incubated at a 37 C/5% CO2 incubator for 4 hours, 23 nL of compounds dissolved in DMSO, positive controls or DMSO only was transferred to the assay plate by a pintool station (Kalypsys, San Diego, CA), followed by addition of 1 uL of dexamethasone (5 nM, final concentration in the well). The plates were incubated at 37 C for 18 hours. After 1 uL of LiveBLAzerTM B/G FRET substrate was added using a Flying Reagent Dispenser (Aurora Discovery, San Diego, CA), the plates were incubated at room temperature (RT) for 2 hours, and fluorescence intensity was measured by an Envision plate reader (PerkinElmer, Shelton, CT). After measurement of bla assay, 3 ul CellTiter-Glo (Promega, Madison, WI) was added to measure the cytotoxicity and the plates were then incubated at RT for 30 min. The luminescence was measured using a ViewLux (Perkin Elmer) plate reader.
Turning to `O=P(O)(O)CN(CP(=O)(O)O)CP(=O)(O)O`, the Potency entry is “inactive”.

As for `CCc1cc(OC)c(C[C@H](C)N)cc1OC`, the Potency result is “inactive”.

Consider `CNC(=O)NC(O)C(Cl)(Cl)Cl` (stereo not given), for which the Potency result is “inactive”.

Regarding `Cn1c(CCCC(=O)O)nc2cc(N(CCCl)CCCl)ccc21`, the Potency result is “inactive”.

For `C[N+]1(C)CCCCC1`, the Potency result was “inactive”.

Regarding `CCCOC(=O)Cc1ccc(OCC(=O)N(CC)CC)c(OC)c1`, the Potency result is “inactive”.

Regarding `CCN[C@H](C)Cc1cccc(C(F)(F)F)c1`, the Potency entry is “inactive”.

On to `C=CCc1cc(OC)c2c(c1)OCO2`, for which the Potency result is “inactive”.

On to `O=C(NC(=O)c1c(F)cccc1F)Nc1cc(Cl)c(F)c(Cl)c1F`, for which the Potency entry is “inactive”.

For the molecule `CCNc1nc(Cl)nc(NC(C)(C)C)n1`, the Potency entry is “inactive”.

Turning to `ClCOCCl`, the Potency result is “inactive”.

As to `CCOC(=O)COc1ccc(Cl)cc1Cl`, the Potency entry was “inactive”.

As to `C/C(=N\NC(=O)Nc1cc(F)cc(F)c1)c1ncccc1C(=O)O`, the Potency entry was “inactive”.

Consider `COc1ccc2c(C(=O)c3ccc(Cl)cc3)c(C)n(CC(=O)O)c2c1`, for which the Potency result is “inactive”.

As to `CCOP(=S)(OCC)Oc1ccc(Cl)cc1Cl`, the Potency result is “inactive”.

For the molecule `CCC1(CC)C(=O)C=CNC1=O`, the Potency result is “inactive”.

For `C[C@H](N)C(=O)c1ccccc1`, the Potency entry was “inactive”.

For the molecule `NNC(N)=O`, the Potency entry is “inactive”.

As for `C#CCOC(=O)/C=C(C)/C=C/CC(C)CCCC(C)C` (stereo not given), the Potency result was “inactive”.

Turning to `Cc1cc(OC(=O)N(C)C)nn1C(=O)N(C)C`, the Potency result was “inactive”.

For `CCOC(=O)CCl`, the Potency entry is “inactive”.

With `O=C(O)CBr`, the Potency result was “inactive”.

With `Clc1ccc(C(Cl)(Cl)Cl)cn1`, the Potency entry is “inactive”.

Take `CCCCOC(C)=O`: the Potency entry is “inactive”.

Regarding `CCC(=O)c1ccc(Cl)cc1`, the Potency result is “inactive”.

With `CCC1(c2ccccc2)C(=O)N(COC)C(=O)N(COC)C1=O`, the Potency entry is “inactive”.

Consider `O=C/C=C/c1ccco1`, for which the Potency entry was “inactive”.

In the case of `CN(C)CCc1c[nH]c2cccc(OP(=O)(O)O)c12`, the Potency result is “inactive”.

With `CC(C)c1ccc(O)cc1`, the Potency result was “inactive”.

Regarding `COc1cc(CCN)cc(OC)c1OC`, the Potency result was “inactive”.

With `CCOC(=O)Nc1cccc(OC(=O)Nc2ccccc2)c1`, the Potency entry was “inactive”.

For `COC(=O)[C@@H](N)CCCN/C(N)=N/[N+](=O)[O-]`, the Potency result was “inactive”.

As for `CCOP(=S)(OCC)SCCl`, the Potency entry is “inactive”.

Turning to `O=C(O)c1c(Cl)ccc2cc(Cl)cnc12`, the Potency entry was “inactive”.

With `CCCC(C)(COC(N)=O)COC(N)=O`, the Potency entry was “inactive”.

Consider `CN1COCN(Cc2cnc(Cl)s2)/C1=N\[N+](=O)[O-]`, for which the Potency result is “inactive”.

On to `COc1cccc(C=O)c1`, for which the Potency entry was “inactive”.

In the case of `c1cncc([C@@H]2CCCCN2)c1`, the Potency result was “inactive”.

Take `O=C(NC(O)C(Cl)(Cl)Cl)NC(O)C(Cl)(Cl)Cl` (stereo not given): the Potency result is “inactive”.

Take `CC1=C2[C@H]3OC(=O)[C@@H](C)[C@@H]3CC[C@@]2(C)C=CC1=O`: the Potency entry is “inactive”.
